Results filed as inconclusive are left out. Calls of active or inactive are those of the source. Unless noted, calls follow the shape of the dose curve; as a rule, active = well fitted curve in the direction sought with a large enough effect in the repeat runs; inconclusive = weak or mixed curves; inactive = no such curve, though single readings can be large; an effect the other way counts as inactive or inconclusive.
Experiments:
[1] = qHTS assay to identify small molecule agonists of the NFkB signaling pathway - cell viability counter screen (AID 1159515; calls by dose curve; also: nearly all actives have a fitted effect of over 55% in size; also: potency is read from the fitted curve at half-maximal effect)
In short: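 Parallel cytotoxicity counter screen in ME-180 cells carrying an NFkB-response-element beta-lactamase reporter, 2,000 cells/well. Compound exposure lasted 5 hr at 37 C, 5% CO2. Cell viability was quantified by CellTiter-Glo luminescence.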

[2] = qHTS assay to identify small molecule antagonists of the retinoid-related orphan receptor gamma (ROR-gamma) signaling pathway - cell viability counter screen (AID 1159520); also: nearly all actives have a fitted effect of over 50% in size; also: potency is read from the fitted curve at half-maximal effect
In short: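 Tet-on ROR gamma CHO cells (1,000/well) were plated 4 hr, given compounds in DMSO for 2 hr at 37 C, then induced with 1 uM final doxycycline for 16 hr. Viability was read as ATP by CellTiter-Glo luminescence after 30 min.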

[3] = target: Nuclear receptor ROR-gamma (Homo sapiens) (UniProt P51449); experiment: qHTS assay to identify small molecule antagonists of the retinoid-related orphan receptor gamma (ROR-gamma) signaling pathway (AID 1159521; also: nearly all actives have a fitted effect of over 50% in size; also: potency is read from the fitted curve at half-maximal effect)
In short: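 RORγ antagonism is scored from reduced reporter luminescence in Tet-on CHO cells. Induction used 1 uM final doxycycline hyclate for 16 h at 37 C, following a 2 h compound exposure.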

[4] = qHTS assay to identify small molecule agonists of the AP-1 signaling pathway - cell viability counter screen (AID 1159525; calls by dose curve; also: nearly all actives have a fitted effect of over 55% in size; also: potency is read from the fitted curve at half-maximal effect)
In short: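 Each titration point was normalised to DMSO and tetra n-octyl ammonium bromide controls. The read was Cell Titer Glo luminescence after 30 min at RT, following 5 h compound exposure of ME-180 AP-1-bla cells at 37 °C.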

[5] = qHTS assay to identify small molecule agonists of the AP-1 signaling pathway (AID 1159526; calls by dose curve)
[6] = qHTS assay to identify small molecule agonists of the RXR signaling pathway - cell viability counter screen (AID 1159529); also: nearly all actives have a fitted effect of over 50% in size; also: potency is read from the fitted curve at half-maximal effect
In short: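 Cell viability is measured by CellTiter-Glo luminescence, 30 min at room temperature, in wells already read for beta-lactamase. Engineered HEK 293T cells (RXR-alpha-UAS-bla) are dosed 16 hr at 37 C. Tetraoctyl ammonium bromide serves as positive control.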

[7] = qHTS assay to identify small molecule antagonists of the retinoic acid receptor (RAR) signaling pathway (AID 1159552; also: nearly all actives have a fitted effect of over 50% in size; also: potency is read from the fitted curve at half-maximal effect)
In short: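 Quantitative HTS in C3RL4 RARE-luciferase reporter cells. Compounds were added with 1 uM (final) retinol; luminescence was read after 6 hr.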

[8] = qHTS assay to identify small molecule agonists of the retinoic acid receptor (RAR) signaling pathway (AID 1159553); also: potency is read from the fitted curve at half-maximal effect
In short: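 Quantitative high-throughput format: the Tox21 10K library was tested on C3RL4 RARE-luciferase cells for 6 hr at 37 C and 5% CO2, with luminescence measured after a 30 min room-temperature reagent step.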

[9] = qHTS assay to identify small molecule antagonists of the estrogen related receptor (ERR) signaling pathway - cell viability counter screen (AID 1224818);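 also: series mostly up to about 46 µM; viability measured after 17.5 h of compound exposure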
In short: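 Quantitative high-throughput viability counter screen in ERR cells. Compounds (DMSO) incubated 17.5 h at 37 C; read-out was CellTiter-Fluor fluorescence.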

[10] = qHTS assay to identify small molecule antagonists of the estrogen related receptor signaling pathway with the pleiotropic PPARgamma coactivator (PGC) cell viability counter screen (AID 1224822; also: series mostly up to about 46 µM)
In short: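 Cytotoxicity in the PGC/ERR cell line is assessed with CellTiter-Fluor, read as fluorescence intensity 30 min after reagent addition, following 17.5 h compound treatment at 37 C.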

[11] = qHTS assay to identify small molecule antagonists of the estrogen related receptor (ERR) signaling pathway from Tox21 library - cell viability counter screen (AID 1224834); also: nearly all actives have a fitted effect of over 30% in size; also: potency is read from the fitted curve at half-maximal effect
In short: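 Compounds in DMSO were pinned onto ERR cells that had been incubated for 6 h, and the plates were held at 37 C for 17.5 h. CellTiter-Fluor reagent was then added and fluorescence was measured after 30 min.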

[12] = qHTS assay to identify small molecule antagonists of the vitamin D receptor (VDR) signaling pathway - cell viability counter screen (AID 743225); also: nearly all actives have a fitted effect of over 50% in size; also: potency is read from the fitted curve at half-maximal effect
In short: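 Cells (VDR-UAS-bla HEK 293T) are plated, rested 4 h at 37C, dosed with compound and 3 nM final 1-alpha,25-dihydroxy vitamin D3, and incubated 16 h. Viability is taken from CellTiter-Glo luminescence in the reporter wells.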

[13] = qHTS assay to identify small molecule agonists of the endoplasmic reticulum stress response signaling pathway - cell viability counter screen (AID 1159517; calls by dose curve; also: nearly all actives have a fitted effect of over 50% in size; also: potency is read from the fitted curve at half-maximal effect)
In short: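 Cpd-treated ESRE-bla HeLa (5 hr, 37 C) → LiveBLAzer 2 hr RT → CellTiter-Glo 30 min RT → luminescence.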

[14] = qHTS assay to identify small molecule antagonists of the retinoid acid receptor (RAR) signaling pathway - cell viability counter screen (AID 1159551); also: nearly all actives have a fitted effect of over 35% in size; also: potency is read from the fitted curve at half-maximal effect
In short: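 ATP-based viability, C3RL4 cells, 6 h at 37 C with 1 uM final retinol co-added after compound; luminescence read 30 min post CellTiter-Glo, RT.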

[15] = target: Retinoic acid receptor RXR-alpha (Homo sapiens) (UniProt P19793); experiment: qHTS assay to identify small molecule agonists of the RXR signaling pathway (AID 1159527; calls by dose curve; also: nearly all actives have a fitted effect of over 35% in size)
In short: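 qHTS of the Tox21 10K library in GeneBLAzer RXR-alpha HEK 293T cells carrying a beta-lactamase reporter […]; 16 hr treatment, 9-cis retinoic acid as agonist control, FRET read-out.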

[16] = qHTS assay to identify small molecule agonists of the endoplasmic reticulum stress response signaling pathway (AID 1159516; active = well fitted activation curve with a large enough effect in the signal ratio in the repeat runs, not every such curve was filed as active; the % refers to the signal ratio)
In short: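 Using a HeLa line with an ESRE-driven beta-lactamase gene, agonist activity was measured by FRET substrate fluorescence (460 and 530 nm emission) after cells were treated with compounds for 5 hr at 37 C and 5% CO2.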

Measured: Potency

Sequence of Retinoic acid receptor RXR-alpha (Homo sapiens) (P19793 whole entry, looked up): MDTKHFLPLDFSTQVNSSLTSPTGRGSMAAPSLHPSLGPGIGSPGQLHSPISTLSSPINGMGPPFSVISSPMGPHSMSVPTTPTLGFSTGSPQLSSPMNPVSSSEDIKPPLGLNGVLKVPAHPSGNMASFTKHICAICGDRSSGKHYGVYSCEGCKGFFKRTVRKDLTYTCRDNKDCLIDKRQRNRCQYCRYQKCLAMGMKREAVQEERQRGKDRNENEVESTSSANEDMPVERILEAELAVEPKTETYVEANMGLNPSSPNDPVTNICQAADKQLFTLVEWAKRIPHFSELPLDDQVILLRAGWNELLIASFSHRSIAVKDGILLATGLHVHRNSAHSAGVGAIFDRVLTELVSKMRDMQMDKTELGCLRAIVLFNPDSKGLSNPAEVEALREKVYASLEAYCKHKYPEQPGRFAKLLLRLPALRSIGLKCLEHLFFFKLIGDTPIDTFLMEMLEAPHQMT

CCCSP(=O)(OCC)SCCC
not listed: [12] | [13] | [14] | [15] | [16]
inactive: all other assays above

CC(C)CC(C)Nc1ccc(Nc2ccccc2)cc1 (stereo not given)
active: [12] 48.2 µM | [1] 54 µM | [2] 67.4 µM | [3] 47.7 µM | [6] 54 µM | [11] 60.1 µM
inactive: [7] | [8]

C=CC(=O)OCCCCOC(=O)C=C
inactive: [12] | [1] | [6]
active: [2] 19.3 µM | [11] 54.5 µM

CCCCCCCCCCCCCCCCCCn1cc[n+](C)c1
inactive: [4] | [5]
active: [12] 19.4 µM | [1] 48.7 µM | [2] 60.8 µM | [3] 3.05 µM | [6] 10.9 µM | [7] 21.6 µM | [11] 27.1 µM

CC(C)OC(=S)S
inactive: [12] | [1] | [13] | [4] | [11]

CCN(CC)c1c([N+](=O)[O-])cc(C(F)(F)F)c(N)c1[N+](=O)[O-]
active: [3] 27.3 µM
inactive: [12] | [1] | [2] | [14]

CCCCCCCCCC[N+](C)(C)CCCCCCCCCC
active: [12] 15.5 µM | [1] 54.9 µM | [13] 54.9 µM | [4] 34.7 µM | [6] 15.5 µM | [7] 12.2 µM | [11] 43.3 µM

CC(C)C1CCC(Cc2ccc(Cl)cc2)C1(O)Cn1cncn1 (stereo not given)
active: [12] 48.5 µM | [1] 54.4 µM | [2] 60.5 µM | [3] 30.3 µM | [4] 48.5 µM | [6] 54.4 µM | [14] 60.5 µM | [7] 42.8 µM | [11] 53.9 µM

CC(C)OC(=O)C(O)(c1ccc(Cl)cc1)c1ccc(Cl)cc1
active: [1] 49 µM | [2] 68.6 µM | [3] 54.5 µM | [4] 34.7 µM | [6] 38.9 µM | [7] 43.3 µM

Oc1c(Br)c(Br)c(Br)c(Br)c1Br
inactive: [1] | [2] | [4] | [14] | [8]

CN(C)c1ccc(N=Nc2ccccc2)cc1
inactive: [12] | [1] | [2] | [3] | [4] | [5] | [14] | [7]
active: [8] 0.097 µM | [11] 43.3 µM

Cc1c(Cl)c(=O)oc2cc(OP(=O)(OCCCl)OCCCl)ccc12
not listed: [9] | [10] | [13] | [16]
inactive: all other assays above

CC[C@H](C)[C@H]1O[C@]2(C=C[C@@H]1C)C[C@@H]1C[C@@H](C/C=C(\C)[C@@H](O[C@H]3C[C@H](OC)[C@@H](O[C@H]4C[C@H](OC)[C@@H](O)[C@H](C)O4)[C@H](C)O3)[C@@H](C)/C=C/C=C3\CO[C@@H]4[C@H](O)C(C)=C[C@@H](C(=O)O1)[C@]34O)O2
active: [12] 11.5 µM | [1] 28.9 µM | [2] 25.6 µM | [4] 23 µM | [6] 16.3 µM | [7] 32.2 µM | [11] 16.1 µM

COc1ccc(OC)c(CC(C)N)c1 (stereo not given)
not listed: [9] | [10] | [13] | [14] | [16]
inactive: all other assays above

O=[N+]([O-])O.O=[N+]([O-])O.[Cd]
inactive: [1] | [13] | [4] | [14]
active: [12] 19.5 µM | [6] 43.6 µM | [11] 9.69 µM

CCC(C)(C)C(=O)OC1=C(c2ccc(Cl)cc2Cl)C(=O)OC12CCCCC2
inactive: [12] | [1] | [3] | [4] | [15] | [6] | [14] | [7] | [11]

CN(C)C(=S)[S-].CN(C)C(=S)[S-].[Cu+2]
active: [12] 4.74 µM | [1] 4.74 µM | [4] 6.7 µM | [6] 0.844 µM | [14] 16.7 µM | [11] 1.18 µM

N#CNC#N
not listed: [1] | [3] | [9] | [10] | [12]
inactive: all other assays above

C1CCC2CCCCC2C1 (stereo not given)
not listed: [1] | [4] | [7] | [8] | [9] | [10]
inactive: all other assays above

Clc1ccc(CCC(Cn2ccnc2)Sc2c(Cl)cccc2Cl)cc1 (stereo not given)
inactive: [14] | [7] | [8]
active: [1] 23.9 µM | [4] 26.8 µM | [6] 23.9 µM | [11] 29.8 µM
